Laboratory results taken from PubChem BioAssay AID624481 (The Scripps Research Institute Molecular Screening Center, 2012).
Calls of active or inactive are those of the source. No stated cut-off is given here; in the data, active means inhibition above about 50%; inactive means the rest.

What follows are compounds tested against Prolyl endopeptidase-like (Mus musculus) (UniProt Q8C167) (assay: mouse PREPL enzyme inhibition by screening hits – biochemical, gel-based competitive ABPP, fluorescence, HTS hits, PREPL inhibitor project (AID 624481)). Conditions: purified mouse PREPL, at 20 µM, active compounds read high.
Chain of Prolyl endopeptidase-like (Mus musculus) (Q8C167 whole entry, looked up): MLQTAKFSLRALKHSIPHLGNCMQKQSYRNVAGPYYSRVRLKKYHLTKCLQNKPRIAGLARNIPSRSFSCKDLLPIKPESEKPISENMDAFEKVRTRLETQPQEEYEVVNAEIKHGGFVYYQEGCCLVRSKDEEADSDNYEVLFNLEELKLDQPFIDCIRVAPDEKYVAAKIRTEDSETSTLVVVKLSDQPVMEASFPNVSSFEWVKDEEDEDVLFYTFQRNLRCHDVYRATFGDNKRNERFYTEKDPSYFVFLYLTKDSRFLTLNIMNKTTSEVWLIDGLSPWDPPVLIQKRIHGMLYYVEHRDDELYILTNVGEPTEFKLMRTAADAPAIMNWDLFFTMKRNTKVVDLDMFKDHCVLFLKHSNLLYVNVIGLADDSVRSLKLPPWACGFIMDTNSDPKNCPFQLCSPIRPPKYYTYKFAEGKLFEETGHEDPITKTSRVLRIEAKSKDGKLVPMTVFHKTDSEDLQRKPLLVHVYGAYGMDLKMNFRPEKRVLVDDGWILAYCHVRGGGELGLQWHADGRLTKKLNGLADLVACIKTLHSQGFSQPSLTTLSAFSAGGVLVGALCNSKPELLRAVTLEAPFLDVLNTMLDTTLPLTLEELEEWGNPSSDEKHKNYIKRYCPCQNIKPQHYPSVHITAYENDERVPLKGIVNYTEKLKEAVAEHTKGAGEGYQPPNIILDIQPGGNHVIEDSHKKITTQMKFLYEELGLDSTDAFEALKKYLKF

Row | Compound | inhibition
1 | Oc1c(CN2CCCCC2)cc(COCc2ccccc2)c2cccnc12 | 92% (active)
2 | Nc1c(C(=O)c2cccs2)sc2nsc(SCCN3CCCCC3)c12 | -18% (inactive)
3 | c1ccc(N2CCN(c3nc(-c4ccccn4)nc4ccccc34)CC2)cc1 | -283% (inactive)
4 | c1ccc(CCNc2nc(-c3ccccn3)nc3ccccc23)cc1 | -127% (inactive)
5 | O=C(C1=C[C@@H](c2ccc(C(F)(F)F)cc2)C[C@@H](OCc2ccc(CO)cc2)O1)N1CCN(Cc2ccc3c(c2)OCO3)CC1 | -49% (inactive)
6 | CCC(CO)[n+]1c(C)cc(/C=C2\Sc3ccccc3N2Cc2ccccc2)cc1C (configuration not stated) | -20% (inactive)
7 | Cc1ccc2nc3c(cc(C(=O)NCCc4ccccc4)c(=N)n3CCCN3CCOCC3)c(=O)n2c1 | -43% (inactive)
8 | Cc1cc2cc(CNC(=O)c3ccc(Br)o3)ccc2n1C | 38% (inactive)
9 | CC(=O)N1CCN(c2ccc(NC(=O)COc3ccc(Cl)cc3Cl)cc2)CC1 | -20% (inactive)
10 | CCCCCCCCCCCCCCCC[N+](C)(C)CCN(Cc1ccc(OC)cc1)c1ncccn1 | 81% (active)
11 | Cc1ccccc1-c1ccc(Nc2ccc(N3CCOCC3)cc2)nn1 | 12% (inactive)
12 | COc1ccc2cc1Oc1ccc(cc1)CC1c3c(cc(OC)c4c3Oc3cc5c(cc3O4)CCNC5C2)CCN1C (configuration not stated) | -113% (inactive)
13 | CC(C)C[C@@H]1CN=C(N)N1C[C@@H]1CCCN1C[C@@H](C(C)C)N1C[C@@H](Cc2ccccc2)N(CCCC2CCCC2)C1=N | -52% (inactive)
14 | O=C(CSc1ccccc1F)Nc1ccc(N2CCOCC2)cc1 | -55% (inactive)
15 | COc1ccc(C(CCNCc2ccc(N(C)C)cc2)c2ccccc2)cc1 (configuration not stated) | -124% (inactive)
16 | c1cncc(CNc2ccc3c(c2)OCO3)c1 | -50% (inactive)
17 | CCc1ccc(Nc2n[n+](-c3ccccc3)c(-c3ccc(N(CC)CC)cc3)s2)cc1 | -100% (inactive)
18 | CN(C)CCCNc1cc(C(C)(C)C)nc2c(-c3ccccc3)cnn12 | -34% (inactive)
19 | COc1ccc(N2CCN(c3ccc4nnc(CCC(=O)Nc5ccc(C)cc5)n4n3)CC2)cc1 | -20% (inactive)

Row | Compound | inhibition
20 | O=C(C1=C[C@@H](c2ccc(Br)cc2)C[C@@H](OCCCCO)O1)N1CCN(Cc2ccc3c(c2)OCO3)CC1 | -47% (inactive)
21 | CCOc1ccc(CCNC(=O)c2ccc3c(=O)[nH]c4c(C(=O)NC(C)C)sc(=S)n4c3c2)cc1 | 14% (inactive)
22 | O=c1[nH]c2ccc(NCc3ccccc3OCc3ccc(Cl)cc3)cc2[nH]1 | -43% (inactive)
23 | CN(C)c1ccc(C(CNC(=O)c2ccc(-c3ccccc3)cc2)N2CCOCC2)cc1 (configuration not stated) | -7% (inactive)
24 | Cc1ccc2c(CC(=O)Nc3ccc(N4CCN(C)CC4)cc3C)coc2c1 | -3% (inactive)
25 | C#CCOCCOCCOCCNc1nc(N2CCN(C(=O)C(Cc3ccc(O)cc3)n3cc(C(N)CC(C)C)nn3)CC2)nc(N2CCN(C(=O)C(Cc3cc4ccccc4[nH]3)n3cc(C(N)Cc4ccc(O)cc4)nn3)CC2)n1 (configuration not stated) | -100% (inactive)
26 | C#CCOCCOCCOCCNc1nc(N2CCN(C(=O)[C@H](Cc3cc4ccccc4[nH]3)n3cc([C@@H](N)C(C)CC)nn3)CC2)nc(N2CCN(C(=O)[C@H](CCCCN)n3cc([C@@H](N)CC(C)C)nn3)CC2)n1 (some centres not stated) | -29% (inactive)
27 | Oc1c(CN2CCCC2)cc(COCc2ccccc2)c2cccnc12 | -64% (inactive)
28 | CCCCCNC(=O)c1ccc2c(=O)[nH]c3c(C(=O)NCC4CCCO4)sc(=S)n3c2c1 (configuration not stated) | -19% (inactive)
29 | COc1ccc(C(=O)c2coc3ccc(O)c(CN4CCCCC4)c23)cc1 | -53% (inactive)
30 | COc1cccc(C2=CC(c3ccc(N(C)C)cc3)n3nnnc3N2)c1 (configuration not stated) | -95% (inactive)
31 | Nc1nn(-c2ccccc2)c(N)c1N=Nc1ccccc1F | -38% (inactive)
32 | O=S(=O)(c1ccc(-c2csc(=Nc3ccccc3)n2CCCN2CCOCC2)cc1)N1CCOCC1 | 57% (active)
33 | Oc1ccccc1-[n+]1c(-c2ccccc2)cc(-c2ccccc2)cc1-c1ccccc1 | -30% (inactive)
34 | CCN1C(=O)/C(=C\N2CCN(c3ccccc3)CC2)SC1=S | -14% (inactive)
35 | O=c1cc(-c2ccc(O)c(O)c2)oc2cc(O[C@@H]3O[C@H](CO)[C@@H](O)[C@H](O)[C@H]3O)cc(O)c12 | -12% (inactive)
36 | CN1CCN(c2ccc(NC(=O)COc3ccc(Cl)cc3Cl)cc2)CC1 | -13% (inactive)
37 | C#CCOCCOCCOCCNc1nc(N2CCN(C(=O)CCCCCCCCCCNC(=O)[C@H](CCCCN)n3cc(CCO)nn3)CC2)nc(N2CCN(C(=O)CCCCCCCCCCNC(=O)[C@H](CCCN=C(N)N)n3cc(C[C@@H](C)CC)nn3)CC2)n1 | -34% (inactive)
